Among all 190,000 compounds or so, about 1,300 (0.68%) were called active. Cut-off read from the data, not from the text of the source: active = inhibition above about 50%; inactive = the rest. Shown is part of a subset that was picked to be rich in actives.
What follows are compounds tested against Mannose-6-phosphate isomerase (Homo sapiens) (UniProt P34949) (assay: human PMI inhibitors, high substrate, primary screen, biochemical, fluorescence intensity, high mannose 6-phosphate (AID 1220)). Conditions: recombinant PMI enzyme, coupled fluorescence intensity; at 20 µM; active compounds read high.
Sequence of Mannose-6-phosphate isomerase (Homo sapiens) (P34949 whole entry, looked up): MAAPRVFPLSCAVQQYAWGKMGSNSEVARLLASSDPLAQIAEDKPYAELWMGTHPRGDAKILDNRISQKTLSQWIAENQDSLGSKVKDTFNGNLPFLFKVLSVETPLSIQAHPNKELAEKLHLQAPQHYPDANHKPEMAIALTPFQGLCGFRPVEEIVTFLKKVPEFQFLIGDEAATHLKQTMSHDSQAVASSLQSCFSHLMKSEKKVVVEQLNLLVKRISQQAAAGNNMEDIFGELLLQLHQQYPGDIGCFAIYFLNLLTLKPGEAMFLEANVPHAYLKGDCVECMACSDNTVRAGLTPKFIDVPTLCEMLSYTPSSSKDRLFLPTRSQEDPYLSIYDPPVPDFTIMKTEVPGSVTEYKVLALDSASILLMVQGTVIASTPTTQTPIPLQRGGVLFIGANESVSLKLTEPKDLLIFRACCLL

Structure (SMILES) | inhibition
CCC(C)(C(=O)NC1CCCC1)N(Cc1cccs1)C(=O)c1ccccn1 (centres undefined) | 59.3% (active)
COc1ccc(/C=C/C(=O)c2ccc(OC)cc2OC)c(OC)c1 | 9.4% (inactive)
O=C(CNC(=S)N(CCCN1CCOCC1)Cc1cccs1)N1CCOCC1 | -1.9% (inactive)
O=c1c2ccccc2ncn1CCOc1ccccc1[N+](=O)[O-] | -2.8% (inactive)
CC(C)Cn1c(N)c(C(=O)NCC2CCCO2)c2nc3ccccc3nc21 (centres undefined) | 59.5% (active)
CCOC(=O)/C(N=Nc1ccc(C(=O)O)cc1[N+](=O)[O-])=C(\C)O | -1.9% (inactive)
COc1ccc([N+](=O)[O-])cc1NC(=O)CC(C)c1ccccc1 (centres undefined) | 14.4% (inactive)
COc1cc(N2CCCC2)c(OC)cc1C=O | 53.6% (active)
CC(C)N1C(=O)S/C(=C/c2ccc(Sc3nc4ccccc4[nH]3)o2)C1=O | 13.6% (inactive)
O=C1CC(=O)N(CCc2ccccc2)C(=O)N1CCc1ccccc1 | 7.8% (inactive)
O=C(COC(=O)COc1ccccc1[N+](=O)[O-])NC1CCCC1 | -5.1% (inactive)
CCc1ccc(S(=O)(=O)/N=C2/C=C(Sc3ncn[nH]3)C(=O)c3ccccc32)cc1 | 90.6% (active)
COc1ccccc1C(=O)Nc1nc(N)n(-c2ccccc2)n1 | -3.7% (inactive)
O=C(Cc1ccccc1)N/N=C/c1ccc(-c2ccc([N+](=O)[O-])cc2)o1 | 14.3% (inactive)
O=[N+]([O-])c1ccc(C2Nc3cccc4cccc(c34)N2)cc1 | 14.6% (inactive)
CCNc1nc2[nH]c(=O)c3c(c2s1)OC(N)=C(C#N)C3c1ccc(C)cc1 (centres undefined) | 62.6% (active)
Cc1[nH]nc2ncc(C(=O)c3cc(F)ccc3O)cc12 | -5.1% (inactive)
Cc1ccc(C(C)C)c(OCC(=O)N2CCOCC2)c1 | 4.1% (inactive)
Cc1ccc2c(Cl)cc(Cl)c(OCC(=O)N3CCCC3)c2n1 | 54.6% (active)
COc1ccc(N2C(=O)/C(=C\c3ccco3)N=C2SCC(=O)N(C(C)C)C(C)C)cc1Cl | 2.5% (inactive)
CCOc1ccc(-c2csc(N)c2C(=O)OC)cc1 | 19.4% (inactive)
Cc1cc(NC(=O)c2ccccc2)n(-c2nc3ccccc3[nH]2)n1 | 59.2% (active)

Structure (SMILES) | inhibition
COc1ccc(N2CCN(C(c3cccs3)C(C)NS(=O)(=O)c3ccccc3)CC2)cc1 (centres undefined) | 20.1% (inactive)
O=C(Nc1ccc(F)cc1)Nc1ccc(N2CCOCC2)c2nonc12 | 38% (inactive)
COC(=O)c1sc2ccccc2c1-n1cccc1C(=O)C(=O)Nc1ccc(C)cc1 | 4.8% (inactive)
O=C(NC1CC1)C1=C[C@H](C2CC2)C[C@H](OCCCCO)O1 | 0.3% (inactive)
CC(=O)Nc1ccccc1OCC(=O)c1cc(C)n(Cc2cccs2)c1C | 17.5% (inactive)
O=C(O)CCN1C(=O)/C(=C\c2ccc(-c3nc4ccccc4s3)o2)SC1=S | 7.1% (inactive)
Cn1c(=O)[nH]c(=O)c2c1nc(N1CCOCC1)n2CC(O)COc1ccc2ccccc2c1 (centres undefined) | 6.5% (inactive)
CC(=O)c1ccc2cccc3c2c1N=CN3C | 55.2% (active)
COC(=O)c1nn(-c2ccc(C)cc2)ccc1=O | -2.7% (inactive)
Cc1ccc(NC2=C(Cl)C(=O)c3ccccc3C2=O)cc1 | 41.8% (inactive)
Cc1c(-n2cc(C(=O)O)c(=O)c3cc(F)c(N4CCCC4)c(F)c32)c(=O)n(-c2ccccc2)n1C | 16% (inactive)
O=C(NCc1ccc(Cl)cc1)C(=O)NCC(c1cccnc1)N1CCN(c2ccc(F)cc2)CC1 (centres undefined) | 2.5% (inactive)
CN(C)C(=S)Nc1ccc2ccccc2c1 | 3.2% (inactive)
COC(=O)C(N)Cc1ccc(O)cc1 (centres undefined) | -2.8% (inactive)
CCOC(=O)N1CCN(C(=O)CSc2ccc3nnc(-c4ccncc4)n3n2)CC1 | 8.4% (inactive)
CN(Cc1ccc(F)cc1)C(=O)CCc1nnc(-c2ccccc2)o1 | -0.8% (inactive)
CCCN1Cc2cccc(C(=O)N3CCN(c4ccccc4)CC3)c2C1=O | 1% (inactive)
Cc1ccc(O)c(N=Cc2sc3ccccc3c2Cl)c1 | 19.3% (inactive)
O=C(c1cccnc1)N1C2C=CC(C2)C1(C(F)(F)F)C(F)(F)F (centres undefined) | -7.8% (inactive)
O=c1[nH][nH]c(C(F)(F)F)c1C=Nc1ccccc1Cl | -6.7% (inactive)
CCOC(=O)C1=C(C)NC(C)=C(C(=O)OCC)C1C(=O)OCC(=O)c1ccc2c(c1)OCCO2 | 14.5% (inactive)
CCC(C)(C)n1nnnc1C(c1ccncc1)N1CCC(C)CC1 (centres undefined) | -5.6% (inactive)

Structure (SMILES) | inhibition
O=C(N/N=C/c1ccc(-c2ccccc2[N+](=O)[O-])o1)[C@H]1C[C@@H]1c1ccccc1 | 63.4% (active)
Cc1cc(S(=O)(=O)N(Cc2ccc(C(C)C)cc2)CC2CCCO2)ccc1-n1cnnn1 (centres undefined) | -1% (inactive)
CCN1CCN(C2=CC3=CC(=C(C#N)C#N)CCC3CC2)CC1 (centres undefined) | 59.6% (active)
Cc1cc(C)n(-c2ccc(C(=O)O)cc2)n1 | 30.6% (inactive)
COc1ccc(/C=C/C2=NC(=C\N(C)C)/C(=O)O2)cc1 | 5.3% (inactive)
O=C(CCN1CCCCC1)c1ccc2c(c1)OCCO2 | 43% (inactive)
Cc1ccc(/C=C/C(=O)NCc2cccs2)cc1 | -6.3% (inactive)
CC1=CC(C)(C)Nc2cc(C)c(C)cc21 | 56.3% (active)
COc1ccc(NC(=O)CC2C(=O)N(CCc3ccccc3)C(=S)N2Cc2cccnc2)cc1 (centres undefined) | -8.8% (inactive)
COc1cc(C=C(c2nc3ccccc3s2)c2nc3ccccc3s2)ccc1O | 34.4% (inactive)
Cc1cc2cc(C=C(C#N)C#N)c(Cl)nc2cc1C | 54.1% (active)
O=C(NC1CCCc2ccccc21)c1ccc2c(c1)OCO2 (centres undefined) | 8.7% (inactive)
COc1ccc(NC(=O)c2ccc(-n3cccn3)nc2)cc1 | 0.8% (inactive)
Cc1cc(-c2ccco2)n(-c2ccccc2)n1 | 50.5% (active)
c1ccc(N2CCN(c3cnc4ccccc4n3)CC2)cc1 | 5% (inactive)
O=C(CSc1nnc(SCc2ccccc2)s1)N/N=C/C=C\c1ccco1 | -23% (inactive)
Cc1ccc(C=Nc2ccc(N(C)C)cc2)o1 | 51.8% (active)
Cc1ccccc1CN(C)CC(=O)Nc1c(C)cccc1C(C)C | 0.5% (inactive)
Cc1onc(-c2ccccc2)c1C(=O)N1CCN(C(=O)c2ccco2)CC1 | 2% (inactive)
COc1cc(C(=O)O/N=C2\C=CC(=O)C=C2C)cc(OC)c1OC | 64.7% (active)

Reference: PubChem BioAssay AID1220 (Sanford-Burnham Center for Chemical Genomics, 2008)
